Results from PubChem BioAssay (NCATS).
Records with an inconclusive call do not appear. Calls of active or inactive are those of the source. Calls follow the shape of the dose curve; as a rule, active = well fitted cell-killing curve with a large enough effect; inconclusive = small, poorly fitted or top-dose-only effect, or effect the other way; inactive = no such curve, though single readings can be large or run the other way. Positions of bridges follow the written chain, without caps; N, C: chain ends. Non-standard residues stand in square brackets, D forms with d. Residues, ends and D or L forms follow the SMILES beside them. ξ: configuration not given here. *: point of attachment. Octanoyl(6-Me) = CCC(C)CCCCC(=O)*; ξThr(3R) = C[C@@H](O)C(N)C(=O)O; dDab = NCC[C@@H](N)C(=O)O; Dab = NCC[C@H](N)C(=O)O

experiment: Quantitative High-Throughput drug screen in 47 multiple myeloma cell lines against the NCATS MIPE library collection: KMS26_JCRB cell viability assay (AID 1918975); conditions: KMS26 myeloma cells viability, CellTiter-Glo ATP, 48 h; series mostly up to 45.8 µM; viability (% of DMSO): at the top concentration; also: nearly all actives have a fitted effect of over 45% in size
How it was run: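 Myeloma cells (500 per well) were exposed to MIPE 4.0 compounds by pin transfer and incubated 48 hours at 37C, 5% CO2. Viability was read as ATP by CellTiter-Glo luminescence, normalised to DMSO (100%) and media-only (0%) wells.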
Potency is read from the fitted curve at half-maximal effect.

| SMILES | Potency | viability (% of DMSO) |
| --- | --- | --- |
| O=C(O)C[C@H](O)C[C@H](O)C=Cc1c(C2CC2)nc2ccccc2c1-c1ccc(F)cc1 | 18.7 µM (active) | – |
| C[C@H](NC(=O)[C@@H](O)c1cc(F)cc(F)c1)C(=O)N[C@@H]1C(=O)N(C)c2ccccc2-c2ccccc21 | – | 140% (inactive) |
| O=[N+]([O-])c1cn2c(n1)OC[C@@H](OCc1ccc(OC(F)(F)F)cc1)C2 | – | 128% (inactive) |
| CC(=O)N1CCN(c2ccc(OCc3nn(C)c(C)c3-c3cccc4c(CCCOc5cccc6ccccc56)c(C(=O)O)n(Cc5cccnc5)c34)cc2)CC1 | 3.72 µM (active) | – |

experiment: Quantitative High-Throughput drug screen in 47 multiple myeloma cell lines against the NCATS MIPE library collection: MMM1_PLB cell viability assay (AID 1918976); conditions: MMM1 myeloma cells viability, CellTiter-Glo, 48 h; series mostly up to 45.8 µM; viability (% of control): at the top concentration; also: nearly all actives have a fitted effect of over 35% in size
How it was run: (§1)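 Inhibition of viability over 48 h was scored by ATP content (CellTiter-Glo) in 500-cell wells. Zero and full viability were defined by media-only and DMSO-only wells.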

| SMILES | viability (% of control) | Potency |
| --- | --- | --- |
| CC[C@H]1OC(=O)[C@H](C)[C@@H](O[C@H]2C[C@@](C)(OC)[C@@H](O)[C@H](C)O2)[C@H](C)[C@@H](O[C@@H]2O[C@H](C)C[C@H](N(C)C)[C@@H]2O)[C@](C)(OC)C[C@@H](C)C(=O)[C@H](C)[C@@H](O)[C@]1(C)O | 114% (inactive) | – |
| CC(Oc1ccc(O)cc1)(P(=O)(O)O)P(=O)(O)O | 98.1% (inactive) | – |
| CC(C)(C)c1nc2c3cc[nH]c(=O)c3c3cc(F)ccc3c2[nH]1 | – | 0.662 µM (active) |
| COC(=O)C1C2CC3c4[nH]c5cc(OC)ccc5c4CCN3CC2CC(OC(=O)c2cc(OC)c(OC)c(OC)c2)C1OC (centres undefined) | – | 20.9 µM (active) |
| C[C@H](CCC(=O)O)[C@H]1CCC2C3C[C@H](O)[C@@H]4C[C@H](O)CC[C@]4(C)C3CC[C@@]21C (some centres undefined) | – | 0.833 µM (active) |
| CN1C(C(=O)Nc2ccccn2)=C(O)c2sc(Cl)cc2S1(=O)=O | – | 20.9 µM (active) |
| O=C(O)C[C@H](O)C[C@H](O)C=Cc1c(C2CC2)nc2ccccc2c1-c1ccc(F)cc1 | – | 14.8 µM (active) |

experiment: Quantitative High-Throughput drug screen in 47 multiple myeloma cell lines against the NCATS MIPE library collection: MOLP8_DSMZ cell viability assay (AID 1918977); conditions: MOLP8 myeloma viability, CellTiter-Glo ATP luminescence, 48 h; series mostly up to 45.8 µM; viability (% of control): at the top concentration; also: nearly all actives have a fitted effect of over 45% in size
How it was run: as §1

| SMILES | Potency | viability (% of control) |
| --- | --- | --- |
| Cn1cc(C=CC(=O)c2cccc(F)c2)cc1C=CC(=O)NO | 16.6 µM (active) | – |
| O=C1NC(O)CCN1[C@@H]1O[C@H](CO)[C@H](O)[C@H]1O (some centres undefined) | – | 98% (inactive) |
| Nc1nc(N)c2nc(-c3cccc(O)c3)c(-c3cccc(O)c3)nc2n1 | 26.4 µM (active) | – |
| C=C(C)[C@@H]1CC[C@]2(C(=O)O)CC[C@]3(C)[C@H](CC[C@@H]4[C@@]5(C)CC[C@H](O)C(C)(C)[C@@H]5CC[C@]43C)[C@@H]12 | – | 103% (inactive) |
| CC[C@H]1OC(=O)[C@H](C)[C@@H](O[C@H]2C[C@@](C)(OC)[C@@H](O)[C@H](C)O2)[C@H](C)[C@@H](O[C@@H]2O[C@@H](C)C[C@H](N(C)C)[C@@H]2O)[C@](C)(O)C[C@@H](C)C(=O)[C@H](C)[C@@H](O)[C@]1(C)O | – | 81.5% (inactive) |
| COC1=C(OC)C(=O)C(CC=C(C)CCC=C(C)CCC=C(C)CCC=C(C)CCC=C(C)CCC=C(C)CCC=C(C)CCC=C(C)CCC=C(C)CCC=C(C)C)=C(C)C1=O | – | 138% (inactive) |
| O=c1[nH]c(=O)n([C@H]2C[C@@H](O)[C@@H](CO)O2)cc1C=CBr | – | 106% (inactive) |
| C[C@@H]1[C@H](C)CC[C@]2(C(=O)O)CC[C@]3(C)C(=CC[C@@H]4[C@@]5(C)C[C@@H](O)[C@H](O)[C@@](C)(CO)[C@H]5CC[C@]43C)[C@@H]12 | – | 107% (inactive) |
| CCC(C)CCCCC(=O)N[C@@H](CCN)C(=O)NC(C(=O)N[C@H](CCN)C(=O)N[C@@H]1CCNC(=O)C([C@@H](C)O)NC(=O)[C@@H](CCN)NC(=O)[C@@H](CCN)NC(=O)[C@@H](CC(C)C)NC(=O)[C@H](Cc2ccccc2)NC(=O)[C@H](CCN)NC1=O)[C@@H](C)O (stereo partly drawn) ({Octanoyl(6-Me)}-[Dab][ξThr(3R)][dDab][dDab][Dab]F[dL][dDab][dDab][ξThr(3R)]; lactam 4-C) | – | 107% (inactive) |
| Cn1c(Nc2ccc(C(F)(F)F)cc2)nc2cc(Oc3ccnc(-c4ncc(C(F)(F)F)[nH]4)c3)ccc21 | 6.62 µM (active) | – |
| O=C(O)CCCCCC(=O)NN=C1CCCC1 | – | 110% (inactive) |
| COC(=O)[C@@H]1[C@H]2C[C@@H]3c4[nH]c5ccccc5c4CCN3C[C@@H]2CC[C@@H]1O | – | 113% (inactive) |
| COC(=O)[C@@H]1CC2=CC(=O)CC[C@]2(C)[C@@]23O[C@@H]2C[C@@]2(C)[C@H](CC[C@@]24CCC(=O)O4)[C@@H]13 | – | 100% (inactive) |
| CN[C@H](CC(C)C)C(=O)N[C@H]1C(=O)N[C@@H](CC(N)=O)C(=O)N[C@@H]2C(=O)N[C@H]3C(=O)N[C@H](C(=O)N[C@H](C(=O)O)c4cc(O)cc(O)c4-c4cc3ccc4O)[C@H](O)c3ccc(c(Cl)c3)Oc3cc2cc(c3O[C@@H]2O[C@H](CO)[C@@H](O)[C@H](O)[C@@H]2O[C@H]2C[C@](C)(N)[C@H](O)[C@H](C)O2)Oc2ccc(cc2Cl)[C@H]1O | – | 126% (inactive) |
| O=C(O)C[C@H](O)C[C@H](O)C=Cc1c(C2CC2)nc2ccccc2c1-c1ccc(F)cc1 | 4.69 µM (active) | – |
| C[C@H](NC(=O)[C@@H](O)c1cc(F)cc(F)c1)C(=O)N[C@@H]1C(=O)N(C)c2ccccc2-c2ccccc21 | – | 95.4% (inactive) |
| O=[N+]([O-])c1cn2c(n1)OC[C@@H](OCc1ccc(OC(F)(F)F)cc1)C2 | – | 98% (inactive) |
| C[C@]12CCC(=O)C=C1[C@@H]1CC1[C@H]1[C@H]3[C@@H]4C[C@H]4[C@@]4(CCC(=O)O4)[C@@]3(C)CC[C@H]12 (some centres undefined) | – | 108% (inactive) |
